# Measured values from PubChem BioAssay (EPA / NIEHS).
# Active and inactive are the calls of the source. How the source made its calls: active means hit-call score of the fitted dose curve at least 0.9, where 1 is the maximum; inactive means score below 0.9.
# What was measured:
# [1] = read-out: Vascular cell adhesion molecule 1 (VCAM1), VCAM1 (gene 7412); test: BSK_4H_VCAM1: BioMAP Diversity Plus: 4H Assay for Vascular cell adhesion molecule 1 (VCAM1) Biomarker Activity (AID 2283033); settings: primary human endothelial cells (HUVEC); actives raise or lower the signal;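 further: cell-surface VCAM-1 protein measured by ELISA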
# Procedure, shortened: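 ELISA read-out of VCAM-1 on human umbilical vein endothelium 24 hours after chemical dosing; gain or loss of signal was fitted relative to DMSO, with sulforhodamine B staining of parallel cultures flagging overt cytotoxicity.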
# [2] = read-out: Interferon-gamma inducible Protein 10 (IP10), CXCL10 (gene 3627); test: BSK_BE3C_IP10: BioMAP Diversity Plus: BE3C Assay for Interferon-gamma inducible Protein 10 (IP10) Biomarker Activity (AID 2283034); settings: primary human bronchial epithelial cells; actives raise or lower the signal
# Procedure, shortened: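 Chemical is dosed onto human lung bronchial epithelial primary cells, cultures are incubated 24 h, and IP-10 is then quantified by ELISA. Gain or loss of signal is fitted in both directions relative to DMSO.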
# [3] = read-out: Transforming growth factor beta 1 (TGFb1), TGFB1 (gene 7040); test: BSK_BE3C_TGFb1: BioMAP Diversity Plus: BE3C Assay for Transforming growth factor beta 1 (TGFb1) Biomarker Activity (AID 2283036;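 further: TGF-b1 protein level measured by ELISA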); settings: primary human bronchial epithelial cells; actives raise or lower the signal
# Procedure, shortened: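 Primary human lung bronchial epithelial cells; compound exposure 24 h; TGF-b1 by ELISA; bidirectional fit, DMSO baseline. Parallel SRB total-protein staining for cytotoxicity.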
# [4] = read-out: Plasminogen activator inhibitor-1 (PAI1), SERPINE1 (gene 5054); test: BSK_BE3C_PAI1: BioMAP Diversity Plus: BE3C Assay for Plasminogen activator inhibitor-1 (PAI1) Biomarker Activity (AID 2283037); settings: primary human bronchial epithelial cells; actives raise or lower the signal
# Procedure, shortened: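 Primary human lung bronchial epithelial cells; chemical dosing; 24 h; PAI-1 measured by ELISA; bidirectional fit referenced to DMSO as negative control.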
# [5] = read-out: urokinase plasminogen activator (uPA), PLAU (gene 5328); test: BSK_BE3C_uPA: BioMAP Diversity Plus: BE3C Assay for urokinase plasminogen activator (uPA) Biomarker Activity (AID 2283038); settings: primary human bronchial epithelial cells; actives raise or lower the signal;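 on outcome: uPA protein level quantified by ELISA in cell cultures; uPA read one day after compound addition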
# Procedure, shortened: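 Measured by ELISA: uPA from human primary bronchial epithelial cells 24 h after chemical treatment. Values derive from bidirectional curve fitting with DMSO serving as negative control. Total protein by SRB staining in parallel wells flagged overt cytotoxicity.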
# [6] = read-out: Urokinase-type plasminogen activator receptor (uPAR), PLAUR (gene 5329); test: BSK_BE3C_uPAR: BioMAP Diversity Plus: BE3C Assay for Urokinase-type plasminogen activator receptor (uPAR) Biomarker Activity (AID 2283039); settings: primary human bronchial epithelial cells; actives raise or lower the signal;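 further: uPAR protein level measured by ELISA on the cells; cells exposed to compound for one day before measurement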
# Procedure, shortened: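 Human bronchial epithelial primary cells; chemical exposure 24 h; uPAR by ELISA; bidirectional fit vs DMSO control.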
# [7] = read-out: Interleukin-6 (IL6), IL6 (gene 3569); test: BSK_CASM3C_IL6: BioMAP Diversity Plus: CASM3C Assay for Interleukin-6 (IL6) Biomarker Activity for (AID 2283040); settings: primary human coronary artery smooth muscle cells; actives raise or lower the signal
# [8] = read-out: Tissue plasminogen activator (tPA), PLAT (gene 5327); test: BSK_BE3C_tPA: BioMAP Diversity Plus: BE3C Assay for Tissue plasminogen activator (tPA) Biomarker Activity (AID 2283041); settings: primary human bronchial epithelial cells; actives raise or lower the signal;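 further: tPA level quantified by ELISA one day after compound addition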
# Procedure, shortened: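 Primary human lung bronchial epithelial cultures receive test chemical; after 24 h, tPA is quantified by ELISA, and gain or loss of signal is fitted bidirectionally relative to DMSO baseline.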
# [9] = read-out: Interleukin-8 (IL8), CXCL8 (gene 3576); test: BSK_CASM3C_IL8: BioMAP Diversity Plus: CASM3C Assay for Interleukin-8 (IL8) Biomarker Activity (AID 2283042); settings: primary human coronary artery smooth muscle cells; actives raise or lower the signal;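 further: IL-8 protein level quantified by ELISA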
# [10] = read-out: Human Leukocyte Antigen - DR isotype (HLADR), HLA-DRA (gene 3122); test: BSK_CASM3C_HLADR: BioMAP Diversity Plus: CASM3C Assay for Human Leukocyte Antigen - DR isotype (HLADR) Biomarker Activity (AID 2283043); settings: primary human coronary artery smooth muscle cells; actives raise or lower the signal;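 further: cell-surface HLA-DR protein level quantified by ELISA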
# [11] = read-out: Macrophage colony-stimulating factor (MCSF), CSF1 (gene 1435); test: BSK_CASM3C_MCSF: BioMAP Diversity Plus: CASM3C Assay for Macrophage colony-stimulating factor (MCSF) Biomarker Activity (AID 2283044); settings: primary human coronary artery smooth muscle cells; actives raise or lower the signal;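 further: M-CSF protein amount quantified by ELISA after 24 h exposure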
# [12] = read-out: Low-density lipoprotein receptor (LDLR), LDLR (gene 3949); test: BSK_CASM3C_LDLR: BioMAP Diversity Plus: CASM3C Assay for Low-density lipoprotein receptor (LDLR) Biomarker Activity (AID 2283045); settings: primary human coronary artery smooth muscle cells; actives raise or lower the signal;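 further: LDLR protein level on the cell surface quantified by ELISA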
# [13] = read-out: Monocyte Chemoattractant Protein-1 (MCP1), CCL2 (gene 6347); test: BSK_CASM3C_MCP1: BioMAP Diversity Plus: CASM3C Assay for Monocyte Chemoattractant Protein-1 (MCP1) Biomarker Activity (AID 2283046); settings: primary human coronary artery smooth muscle cells; actives raise or lower the signal;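 further: MCP-1 level quantified by ELISA 24 h after dosing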
# [14] = BSK_CASM3C_Proliferation: Cell Proliferation Assessment in the BioMAP Diversity Plus: CASM3C Assay (AID 2283047); settings: primary human coronary artery smooth muscle cells;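 further: sulforhodamine B total protein stain as relative cell number at 560 nm; sub-confluent cells exposed 48 h before staining; fitted both ways against DMSO so gain or loss of cell number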
# [15] = read-out: Monokine induced gamma interferon (MIG), CXCL9 (gene 4283); test: BSK_CASM3C_MIG: BioMAP Diversity Plus: CASM3C Assay for Monokine induced gamma interferon (MIG) Biomarker Activity (AID 2283048); settings: primary human coronary artery smooth muscle cells; actives raise or lower the signal;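 further: MIG protein level measured by ELISA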
# [16] = read-out: serum amyloid A (SAA), SAA1 (gene 6288); test: BSK_CASM3C_SAA: BioMAP Diversity Plus: CASM3C Assay for serum amyloid A (SAA) Biomarker Activity (AID 2283049); settings: primary human coronary artery smooth muscle cells; actives raise or lower the signal;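 further: SAA protein level quantified by ELISA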
# [17] = BSK_CASM3C_SRB: Viability Assessment in the BioMAP Diversity Plus: CASM3C Assay (AID 2283050); settings: primary human coronary artery smooth muscle cells;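 further: total protein by SRB staining as cytotoxicity measure in parallel cultures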
# [18] = read-out: Thrombomodulin, THBD (gene 7056); test: BSK_CASM3C_Thrombomodulin: BioMAP Diversity Plus: CASM3C Assay for Thrombomodulin Biomarker Activity (AID 2283051); settings: primary human coronary artery smooth muscle cells; actives raise or lower the signal;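 further: thrombomodulin protein level measured by ELISA 24 h after dosing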
# [19] = read-out: Tissue Factor, F3 (gene 2152); test: BSK_CASM3C_TissueFactor: BioMAP Diversity Plus: CASM3C Assay for Tissue Factor Biomarker Activity (AID 2283052); settings: primary human coronary artery smooth muscle cells; actives raise or lower the signal;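 further: cell surface tissue factor protein level read by ELISA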
structure (smiles),measurement,setting,value
CN(C)C(=O)Nc1ccc(Cl)c(Cl)c1,outcome,[1],inactive
same,outcome,[2],inactive
same,outcome,[3],inactive
same,outcome,[4],inactive
same,outcome,[5],inactive
same,outcome,[6],inactive
same,outcome,[7],inactive
same,outcome,[8],inactive
same,outcome,[9],inactive
same,outcome,[10],inactive
same,outcome,[11],inactive
same,outcome,[12],inactive
same,outcome,[13],inactive
same,outcome,[14],inactive
same,outcome,[15],inactive
same,outcome,[16],inactive
same,outcome,[17],inactive
same,outcome,[18],inactive
same,outcome,[19],inactive
O=C(O)c1ccccc1,outcome,[1],inactive
same,outcome,[2],inactive
same,outcome,[3],inactive
same,outcome,[4],inactive
same,outcome,[5],inactive
same,outcome,[6],inactive
same,outcome,[7],inactive
same,outcome,[8],inactive
same,outcome,[9],inactive
same,outcome,[10],inactive
same,outcome,[11],inactive
same,outcome,[12],inactive
same,outcome,[13],inactive
same,outcome,[14],inactive
same,outcome,[15],inactive
same,outcome,[16],inactive
same,outcome,[17],inactive
same,outcome,[18],inactive
same,outcome,[19],inactive
Cc1nn(C)c(Oc2ccccc2)c1C=NOCc1ccc(C(=O)OC(C)(C)C)cc1,outcome,[1],inactive
same,AC50,[2],11.7 µM (active)
same,outcome,[3],inactive
same,AC50,[4],7.02 µM (active)
same,outcome,[5],inactive
same,outcome,[6],inactive
same,outcome,[7],inactive
same,outcome,[8],inactive
same,outcome,[9],inactive
same,outcome,[10],inactive
same,outcome,[11],inactive
same,outcome,[12],inactive
same,outcome,[13],inactive
same,AC50,[14],20 µM (active)
same,outcome,[15],inactive
same,outcome,[16],inactive
same,outcome,[17],inactive
same,AC50,[18],16.3 µM (active)
same,outcome,[19],inactive
C[C@]12C[C@H](O)[C@H]3[C@@H](CCC4=CC(=O)CC[C@@]43C)[C@@H]1CC[C@@H]2C(=O)CO,outcome,[1],inactive
same,AC50,[2],34.8 µM (active)
same,outcome,[3],inactive
same,outcome,[4],inactive
same,outcome,[5],inactive
same,outcome,[6],inactive
same,AC50,[7],0.447 µM (active)
same,outcome,[8],inactive
same,AC50,[9],0.551 µM (active)
same,outcome,[10],inactive
same,AC50,[12],21.1 µM (active)
same,AC50,[13],0.573 µM (active)
same,AC50,[14],0.397 µM (active)
same,outcome,[15],inactive
same,AC50,[16],0.668 µM (active)
same,outcome,[17],inactive
same,outcome,[18],inactive
same,outcome,[19],inactive
COC(=O)c1c(Cl)nn(C)c1S(=O)(=O)NC(=O)Nc1nc(OC)cc(OC)n1,outcome,[1],inactive
same,outcome,[2],inactive
same,outcome,[3],inactive
same,outcome,[4],inactive
same,outcome,[5],inactive
same,outcome,[6],inactive
same,outcome,[7],inactive
same,outcome,[8],inactive
same,outcome,[9],inactive
same,outcome,[10],inactive
same,outcome,[11],inactive
same,outcome,[12],inactive
same,outcome,[13],inactive
same,outcome,[14],inactive
same,outcome,[15],inactive
same,outcome,[16],inactive
same,outcome,[17],inactive
same,outcome,[18],inactive
same,outcome,[19],inactive
CCCCOCCOCCOCc1cc2c(cc1CCC)OCO2,outcome,[1],inactive
same,outcome,[2],inactive
same,outcome,[3],inactive
same,outcome,[4],inactive
same,outcome,[5],inactive
same,outcome,[6],inactive
same,outcome,[7],inactive
same,outcome,[8],inactive
same,outcome,[9],inactive
same,outcome,[10],inactive
same,outcome,[11],inactive
same,outcome,[12],inactive
same,outcome,[13],inactive
same,outcome,[14],inactive
same,outcome,[15],inactive
same,outcome,[16],inactive
same,outcome,[17],inactive
same,outcome,[18],inactive
same,outcome,[19],inactive
CC1(C)C(C=C(Cl)Cl)C1C(=O)OCc1cccc(Oc2ccccc2)c1 (centres undefined),outcome,[1],inactive
same,outcome,[2],inactive
same,outcome,[3],inactive
same,outcome,[4],inactive
same,outcome,[5],inactive
same,outcome,[6],inactive
same,AC50,[7],6.26 µM (active)
same,outcome,[8],inactive
same,outcome,[9],inactive
same,outcome,[10],inactive
same,outcome,[11],inactive
same,outcome,[12],inactive
same,outcome,[13],inactive
same,outcome,[14],inactive
same,outcome,[15],inactive
same,outcome,[16],inactive
same,outcome,[17],inactive
same,AC50,[18],13.4 µM (active)
same,outcome,[19],inactive
CCCCOC(=O)[C@@H](C)Oc1ccc(Oc2ccc(C(F)(F)F)cn2)cc1,outcome,[1],inactive
same,outcome,[2],inactive
same,outcome,[3],inactive
same,outcome,[4],inactive
same,outcome,[5],inactive
same,outcome,[6],inactive
same,outcome,[7],inactive
same,outcome,[8],inactive
same,outcome,[9],inactive
same,outcome,[10],inactive
same,outcome,[11],inactive
same,outcome,[12],inactive
same,outcome,[13],inactive
same,outcome,[14],inactive
same,outcome,[15],inactive
same,outcome,[16],inactive
same,outcome,[17],inactive
same,outcome,[18],inactive
same,outcome,[19],inactive
CCNc1nc(N)nc(Cl)n1,outcome,[1],inactive
same,outcome,[2],inactive
same,outcome,[3],inactive
same,outcome,[4],inactive
same,AC50,[5],10.9 µM (active)
same,outcome,[6],inactive
same,outcome,[7],inactive
same,outcome,[8],inactive
same,outcome,[9],inactive
same,outcome,[10],inactive
same,outcome,[11],inactive
same,outcome,[12],inactive
same,outcome,[13],inactive
same,outcome,[14],inactive
same,outcome,[15],inactive
same,AC50,[16],20 µM (active)
same,outcome,[17],inactive
same,outcome,[18],inactive
same,outcome,[19],inactive
S=C([S-])NCCNC(=S)[S-].[Mn+2],outcome,[1],inactive
same,outcome,[2],inactive
same,outcome,[3],inactive
same,outcome,[4],inactive
same,outcome,[5],inactive
same,outcome,[6],inactive
same,AC50,[7],12.2 µM (active)
same,outcome,[8],inactive
same,outcome,[9],inactive
same,outcome,[10],inactive
same,outcome,[11],inactive
same,outcome,[12],inactive
same,outcome,[13],inactive
same,AC50,[14],29.9 µM (active)
same,outcome,[15],inactive
same,outcome,[16],inactive
same,outcome,[17],inactive
same,AC50,[18],27.1 µM (active)
same,outcome,[19],inactive
